Rows were chosen to be rich in hits. Some 7.3% of all compounds tested hit in one or more screens of this group.
ELG1 genotoxic: genotoxicity induction in ELG1-luciferase HEK293T cells | HEK293T ELG1-luciferase reporter, luminescence, 16 h | Potency, µM (highest dose often 46 µM), most hits filed as activators | actives 1.3% (n = 330,000); also: nearly all actives have a fitted effect of over 60% in size
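Genotoxicity was scored as increased ELG1-luciferase reporter signal, measured by ONE-Glo luminescence (30 min, room temperature). Compound or vehicle exposure of the HEK293T reporter cells lasted 16 hr at 37°C.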
FLuc modulator: firefly luciferase modulation, counter-screen for miR-21 project; purified FLuc, Km substrates, luminescence inhibition; actives 6.9% (n = 360,000); AID 588342; Potency, µM (titrated, usually from 57.5 µM), usual class: inhibitors; also: nearly all actives have a fitted effect of over 55% in size
Target sequence (P08659 whole entry, looked up): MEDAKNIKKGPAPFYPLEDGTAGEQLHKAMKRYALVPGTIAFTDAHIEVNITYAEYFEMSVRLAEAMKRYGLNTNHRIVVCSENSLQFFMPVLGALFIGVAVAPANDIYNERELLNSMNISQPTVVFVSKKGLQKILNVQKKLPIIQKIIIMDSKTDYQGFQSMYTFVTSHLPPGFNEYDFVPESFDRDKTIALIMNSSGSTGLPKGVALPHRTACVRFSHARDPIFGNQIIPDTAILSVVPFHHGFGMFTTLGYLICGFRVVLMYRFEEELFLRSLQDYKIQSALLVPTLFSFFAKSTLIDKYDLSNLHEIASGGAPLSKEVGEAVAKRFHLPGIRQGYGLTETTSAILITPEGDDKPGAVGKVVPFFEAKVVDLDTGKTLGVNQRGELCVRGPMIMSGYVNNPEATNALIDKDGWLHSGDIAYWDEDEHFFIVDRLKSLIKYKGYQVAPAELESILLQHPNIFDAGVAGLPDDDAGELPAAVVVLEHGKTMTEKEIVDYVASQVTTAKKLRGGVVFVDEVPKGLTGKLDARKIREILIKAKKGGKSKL
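Purified P. pyralis luciferase, 10 nM final, with Km-level 10 uM D-luciferin and 10 uM ATP in 50 mM Tris acetate pH 7.5, 10 mM Mg acetate, 0.01% Tween-20, 0.05% BSA; 6-point qHTS titration about 60 µM downward; luminescence read.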
Luc counter: Kinase-Glo luciferase inhibition (counter-screen) | Q27757 | Kinase-Glo luciferase, ATP luminescence, 8 min | Potency, µM (top dose mostly 38.3 µM), hits mostly inhibitors | actives 0.28% (n = 200,000); also: nearly all actives have a fitted effect of over 60% in size
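Luminescence was the read-out, taken after 8-minute incubation at ambient temperature. Luciferase turned over luciferin with 10 uM ATP in imidazole pH 7.2 buffer containing KCl, MgCl2, Tween 20 and BSA.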
NPC1 promoter act: activators of NPC1 promoter | Huh7 NPC1 promoter luciferase reporter, 24 h | actives 2.4% (n = 320,000) | Potency, µM (titrated, usually from 9.22 µM), usual class: activators; also: nearly all actives have a fitted effect of over 60% in size
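Quantitative HTS used a cell-based reporter: Huh7 cells stably bearing the NPC1 promoter upstream of luciferase were treated with compounds for 24 h, and promoter activation was read as luminescence.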
SMN2 splice enh: enhancers of SMN2 splice variant expression; AID 1458; actives 2.8% (n = 210,000); HEK293 SMN2-luciferase splicing reporter, luminescence, 30-36 h; Potency, µM (titrated, usually from 46.1 µM), most hits filed as activators; also: nearly all actives have a fitted effect of over 55% in size
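HEK293 cells carry an SMN2 minigene-luciferase reporter in which exon 7 inclusion puts luciferase in frame. Cells were seeded at 2000 cells/well, attached for 10-12 hours, then exposed to compounds for 30-36 hours at 37C before ONE-Glo luminescence.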
Rab9 prom act: activates the Rab9 promoter; Huh7 Rab9 promoter-luciferase reporter, luminescence, 24 h; Potency, µM (titrated, usually from 9.22 µM), usual class: activators; actives 2.8% (n = 320,000); AID 485297; also: nearly all actives have a fitted effect of over 60% in size
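Quantitative HTS format; Huh7 Rab9-luciferase reporter cells (1500/well) receive compound 2 h post-plating, incubate 24 h at 37 °C, then get luciferase reagent for 10 min before luminescence reading.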
Of the large screens only hits and unclear results are named; the others gave an inactive call. Calls follow the shape of the dose curve; as a rule, active = well fitted curve in the direction sought with a large enough effect; inconclusive = small, poorly fitted or top-dose-only effect, or another doubt; inactive = no such curve, though single readings can be large; an effect the other way counts as inactive or inconclusive.

CCOc1ccccc1N(CC(=O)NCc1ccc(OC)cc1)S(C)(=O)=O	none
O=C(Nc1cnccn1)c1ccncc1	none
CC(C)C(=O)Nc1ccc(-c2nc3cccnc3o2)cc1	ELG1 genotoxic inconclusive, FLuc modulator 2.7µM, NPC1 promoter act 0.56µM, SMN2 splice enh 4.5µM, Rab9 prom act 0.5µM
O=C(C[n+]1cc(-c2ccc(F)cc2)n2c1CCC2)c1cccs1	ELG1 genotoxic inconclusive, FLuc modulator 2.39µM, NPC1 promoter act 3.16µM, Rab9 prom act 2.51µM (no result: Luc counter, SMN2 splice enh)
Cc1ccc(C(=O)Nc2cccc(-c3cn4ccccc4n3)c2)cc1	FLuc modulator 6µM, Rab9 prom act inconclusive (no result: SMN2 splice enh)
COc1ccc2c(c1)C1=NN(/C(C)=C\C(C)=O)C(c3ccccc3)C1CC2 (stereo unspecified)	FLuc modulator 19µM
O=C(Nc1ccccc1OC(=O)c1ccc(Cl)cc1)c1ccc(Cl)cc1	NPC1 promoter act inconclusive, Rab9 prom act 3.16µM
CC1=NN(c2ccccc2)C(=O)/C1=C/c1c(O)n(-c2ccc(F)c(Cl)c2)[nH]c1=O	FLuc modulator 2.7µM, Rab9 prom act inconclusive
CC(=O)N/C(N)=N/c1nc(=O)c2ccccc2s1	ELG1 genotoxic 18µM, FLuc modulator 13µM, NPC1 promoter act inconclusive, Rab9 prom act 2.5µM (no result: Luc counter, SMN2 splice enh)
C/C(=N\NC(=O)c1c(C)nc2ccccn12)c1ccco1	ELG1 genotoxic inconclusive, FLuc modulator inconclusive, NPC1 promoter act inconclusive, SMN2 splice enh 10µM, Rab9 prom act 2.5µM
Cc1ccc2c(c1)C(c1ccncc1)=NNC(c1ccccc1)=N2	FLuc modulator 17µM, NPC1 promoter act inconclusive, Rab9 prom act 2.8µM (no result: SMN2 splice enh)
O=S(=O)(NCc1ccco1)c1ccc2ccccc2c1	none (no result: Luc counter, SMN2 splice enh)
Cc1nn(-c2ccccc2)c(Cl)c1/C=N/NS(=O)(=O)c1ccc(Br)cc1	none
CCOC(=O)N/N=C/c1c(C)nn(-c2ccccc2Cl)c1Cl	ELG1 genotoxic inconclusive, FLuc modulator 9.53µM, NPC1 promoter act inconclusive, SMN2 splice enh 12.6µM, Rab9 prom act inconclusive
CCOC(=O)c1cnc2c(ccc3ccccc32)c1Cl	ELG1 genotoxic inconclusive, FLuc modulator 3µM (no result: Luc counter, SMN2 splice enh)
CCCCCCC(=O)N/N=C/Cc1ccccc1	none
CCOc1cc(/C=N/NC(=O)CCn2nnc3ccccc32)ccc1O	none (no result: Luc counter, SMN2 splice enh)
CC(=O)Nc1ccc(C(=O)Nc2cccc(-c3cnc4ccccc4n3)c2)cc1	none
Cc1cc(Cl)ccc1OCC(=O)Nc1nc(-c2cccs2)cs1	FLuc modulator 23.9µM
CC(Sc1ccccn1)C(=O)Nc1ccc2c(c1)OCO2 (stereo unspecified)	FLuc modulator inconclusive (no result: Luc counter, SMN2 splice enh)
COCn1c(-c2ccc(OC)cc2)nc2ccccc21	ELG1 genotoxic inconclusive, FLuc modulator 6.01µM, Luc counter inconclusive, NPC1 promoter act inconclusive, SMN2 splice enh 14.1µM, Rab9 prom act 2.51µM
CC(=O)Nc1cccc(NC(=O)CSc2ncc(C(=O)Nc3ccc(F)cc3)c(=O)n2C)c1	none (no result: Luc counter, SMN2 splice enh)
CC1CCN(C(=O)COC(=O)c2ccc(Br)o2)CC1	ELG1 genotoxic inconclusive, FLuc modulator 24µM
Cc1c(/C=N/NC(=O)c2ccc3c(c2)OCO3)cnn1C	FLuc modulator inconclusive
O=[N+]([O-])CC(=Nc1ccc(F)cc1)N/N=C\c1oc(O)c2ccccc12	FLuc modulator 15µM, NPC1 promoter act inconclusive (no result: Luc counter, SMN2 splice enh)
CCOC(=O)C1CCN(C(=O)c2cc(-c3ccncc3)nc3ccccc23)CC1	none (no result: Luc counter, SMN2 splice enh)
Cc1ccc(C)c(N(C(=O)c2csnn2)C(C(=O)NC2CCCCC2)c2ccncc2)c1 (stereo unspecified)	none (no result: Luc counter, SMN2 splice enh)
CCOC(=O)c1c(C)[nH]c(O)c1C=Nc1ccccc1	FLuc modulator inconclusive
